Consider 18 compounds from PubChem BioAssay.

Test [1] can be described thus: antimalarial activity against Dd2 strain (AID 2302;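 active = growth inhibition above 50% at the single 2 µM test dose, taken to imply half-maximal potency below 2 µM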;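 note: 0% = DMSO untreated growth and 100% = chloroquine plus artemisinin killed control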). The note with it: P. falciparum Dd2 in RBCs, LDH growth readout, 72 h; at 2 µM; active compounds read high.
Test [2] is described as follows: HepG2 cytotoxicity, primary screen, cytotoxicity control for P. falciparum antimalarial project, cell-based, ATP luminescence (AID 2303;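 active = inhibition above 50%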;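 note: 0% = DMSO wells and 100% = digitonin-killed cells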). The settings on record: HepG2 viability, 24-48 h, at 10 µM, active compounds read high.
Test [3] deals with L-lactate dehydrogenase (Plasmodium falciparum (isolate CDC / Honduras)) (UniProt Q27743). Briefly: PfLDH activity inhibition – cell lysate, 3D7 strain, counter-screen for P. falciparum growth inhibition project (AID 2304).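 Note: 0% = vehicle and 100% = reference inhibitor.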 The settings on record: P. falciparum 3D7 crude extract, LDH APAD/NBT absorbance; at 2 µM; active compounds read high. For orientation: Counterscreens check selectivity or assay interference.

Test [4] in a line: inhibition of 3D7 malaria parasite growth – strain 3D7 (AID 2306).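 Note: 0% = DMSO wells and 100% = chloroquine plus artemisinin control wells.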 The settings on record: P. falciparum 3D7 erythrocytic growth, LDH absorbance, 72 h; at 2 µM; active compounds read high.
In test [5] the target is Calcium-dependent protein kinase 1 (Plasmodium falciparum (isolate 3D7)) (UniProt P62344). Briefly: PfCDPK1 kinase inhibitors, biochemical, TCAMS library (AID 1159585; cut-off not given, nearly all actives have IC50 up to about 0.98 µM;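 note: inhibitors leave more ATP so luminescence rises with inhibition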). The note with it: recombinant PfCDPK1, Kinase-Glo ATP depletion luminescence. For orientation: In Kinase-Glo more light means more ATP remaining.
Test [6] has as its target Plasmodium falciparum protein kinase 6 (PK6, PF3D7_1337100) (UniProt Q8IDW1). Briefly: PfPK6 kinase inhibitors, biochemical, TCAMS library (AID 1159586). The settings on record: recombinant PfPK6, Kinase-Glo ATP depletion luminescence.
For test [7], the target named is Protein kinase 7 (PK7), Plasmodium falciparum 3D7 (PF3D7_0213400) (UniProt Q7YTF7). Briefly: inhibition of Plasmodium PK7 catalytic activity – biochemical, TCAMS antimalarial set, Kinase-Glo luminescence (AID 1159587). The note with it: recombinant PfPK7, Kinase-Glo ATP depletion luminescence.
The target in test [8] is Calcium-dependent protein kinase 4 (Plasmodium falciparum (isolate 3D7)) (UniProt Q8IBS5). Briefly: PfCDPK4 kinase inhibitors, biochemical, TCAMS library (AID 1159588; cut-off not given, nearly all actives have IC50 up to about 0.91 µM). The note with it: recombinant PfCDPK4, Kinase-Glo ATP depletion luminescence.

For part of these data: Measured potencies and affinities stand elsewhere. The source made the active and inactive calls. Unless noted, the rule behind the calls is not given here.

Sequence of Calcium-dependent protein kinase 4 (Plasmodium falciparum (isolate 3D7)) (Q8IBS5 whole entry, looked up): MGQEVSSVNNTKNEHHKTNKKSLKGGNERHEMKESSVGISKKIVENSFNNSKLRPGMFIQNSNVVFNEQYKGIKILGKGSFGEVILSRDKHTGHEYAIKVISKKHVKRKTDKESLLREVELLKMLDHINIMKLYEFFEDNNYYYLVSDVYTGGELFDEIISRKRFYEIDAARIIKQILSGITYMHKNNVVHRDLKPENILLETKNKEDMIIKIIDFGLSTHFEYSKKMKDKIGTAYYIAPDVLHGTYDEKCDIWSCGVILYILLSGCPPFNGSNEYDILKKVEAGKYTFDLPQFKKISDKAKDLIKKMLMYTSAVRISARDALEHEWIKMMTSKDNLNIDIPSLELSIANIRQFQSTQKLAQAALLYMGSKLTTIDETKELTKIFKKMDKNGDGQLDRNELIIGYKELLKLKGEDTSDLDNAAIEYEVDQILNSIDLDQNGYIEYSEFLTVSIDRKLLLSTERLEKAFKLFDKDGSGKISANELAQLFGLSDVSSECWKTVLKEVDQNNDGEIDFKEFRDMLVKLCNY
Sequence of Calcium-dependent protein kinase 1 (Plasmodium falciparum (isolate 3D7)) (P62344 whole entry, looked up): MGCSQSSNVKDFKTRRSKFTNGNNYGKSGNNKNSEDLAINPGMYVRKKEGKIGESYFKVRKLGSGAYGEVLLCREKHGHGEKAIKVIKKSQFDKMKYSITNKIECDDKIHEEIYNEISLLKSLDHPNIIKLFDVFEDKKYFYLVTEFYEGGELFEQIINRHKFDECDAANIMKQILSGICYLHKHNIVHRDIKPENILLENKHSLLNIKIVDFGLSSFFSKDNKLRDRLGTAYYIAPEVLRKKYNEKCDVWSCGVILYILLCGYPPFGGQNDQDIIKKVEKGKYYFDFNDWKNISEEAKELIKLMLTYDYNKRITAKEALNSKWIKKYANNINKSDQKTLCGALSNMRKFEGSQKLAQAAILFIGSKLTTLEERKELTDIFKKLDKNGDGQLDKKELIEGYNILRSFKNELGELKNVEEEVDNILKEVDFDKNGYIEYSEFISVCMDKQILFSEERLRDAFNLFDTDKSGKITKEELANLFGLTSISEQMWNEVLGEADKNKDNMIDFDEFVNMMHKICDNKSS
Sequence of Protein kinase 7 (PK7), Plasmodium falciparum 3D7 (PF3D7_0213400) (Q7YTF7 1-343): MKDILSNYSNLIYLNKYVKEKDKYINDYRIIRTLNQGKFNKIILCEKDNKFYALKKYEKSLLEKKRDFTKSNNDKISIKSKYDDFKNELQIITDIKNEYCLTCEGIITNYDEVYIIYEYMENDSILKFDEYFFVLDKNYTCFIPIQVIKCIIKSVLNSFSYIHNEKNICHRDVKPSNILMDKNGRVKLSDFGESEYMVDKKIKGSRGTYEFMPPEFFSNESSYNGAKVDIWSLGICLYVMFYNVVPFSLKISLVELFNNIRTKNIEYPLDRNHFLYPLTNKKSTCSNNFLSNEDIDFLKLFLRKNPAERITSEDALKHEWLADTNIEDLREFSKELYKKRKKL
Sequence of L-lactate dehydrogenase (Plasmodium falciparum (isolate CDC / Honduras)) (Q27743 whole entry, looked up): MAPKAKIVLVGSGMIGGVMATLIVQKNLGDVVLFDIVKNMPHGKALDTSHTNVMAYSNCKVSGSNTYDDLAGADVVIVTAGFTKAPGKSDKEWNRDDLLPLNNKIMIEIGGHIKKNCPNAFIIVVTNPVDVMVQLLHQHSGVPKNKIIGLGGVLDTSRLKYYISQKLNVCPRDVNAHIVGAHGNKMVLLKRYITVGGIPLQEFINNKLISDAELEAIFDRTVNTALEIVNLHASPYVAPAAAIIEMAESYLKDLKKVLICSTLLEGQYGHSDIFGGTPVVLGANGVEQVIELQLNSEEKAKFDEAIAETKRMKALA
Sequence of Plasmodium falciparum protein kinase 6 (PK6, PF3D7_1337100) (Q8IDW1 1-305): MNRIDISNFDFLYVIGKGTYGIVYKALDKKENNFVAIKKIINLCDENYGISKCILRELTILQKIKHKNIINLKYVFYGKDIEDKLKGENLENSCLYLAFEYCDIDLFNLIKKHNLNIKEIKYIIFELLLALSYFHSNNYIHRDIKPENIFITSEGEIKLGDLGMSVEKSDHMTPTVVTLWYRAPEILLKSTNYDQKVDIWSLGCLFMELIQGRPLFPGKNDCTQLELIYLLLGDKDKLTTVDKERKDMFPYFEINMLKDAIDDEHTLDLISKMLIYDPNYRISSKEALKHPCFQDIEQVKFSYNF

Regarding `O=C(Nc1cccc(OC2CCN(Cc3ccccc3)CC2)c1)c1ccc([N+](=O)[O-])cc1`, the results for the growth inhibition in test [1] and in test [4] were 2% (inactive) and 100% (active), respectively. For the same compound, the inhibition (in general, the relative decrease from the control value, in per cent) in test [2] is 6% (inactive); in test [3], 3% (inactive). The outcome in test [5], in test [6], in test [7] and in test [8] was inactive.

With `COc1cc(CNC(=S)NN=C(C)c2ccccn2)cc(OC)c1OC`, the growth inhibition was 92% (active) in test [1] and 99% (active) in test [4]. The inhibition is 45% (inactive) in test [2] and -4% (inactive) in test [3]. The result in test [5], in test [6], in test [7] and in test [8] was inactive.

In the case of `O=C(NCCCN1CCN(c2cccc(Cl)c2)CC1)c1ccc(-c2nc3cc(Cl)c(Cl)cc3[nH]2)c(F)c1`, the figures for the growth inhibition in test [1] and in test [4] were 72% (active) and 101% (active), respectively. Also, the inhibition is 3% (inactive) in test [2] and 2% (inactive) in test [3]. The outcome in test [5], in test [6], in test [7] and in test [8] was inactive.

Turning to `CC(CCCCCC(=O)Nc1ccc(CC(C)NCCc2cccc(Cl)c2)cc1)NCCc1cccc(Cl)c1` (centres undefined), the growth inhibition in test [1] is 37% (inactive); in test [4], 91% (active). Also, the inhibition in test [2] is 99% (active); in test [3], 1% (inactive). The result in test [5], in test [6], in test [7] and in test [8] was inactive.

For the compound `CN1CCCc2ccc(NC(=O)Nc3ccc(-c4ccccc4)cc3)cc2C1`, the growth inhibition is 47% (inactive) in test [1] and 97% (active) in test [4]. In addition, the inhibition in test [2] is 23% (inactive); in test [3] it was 0% (inactive). The outcome in test [5], in test [6], in test [7] and in test [8] was inactive.

For the compound `COC(=O)c1ccc2[nH]cc(C3CCN(CCC4CCN(C(=O)/C=C/c5ccc(Cl)c(Cl)c5)CC4)CC3)c2c1`, the growth inhibition was 59% (active) in test [1] and 97% (active) in test [4]. In addition, the inhibition in test [2] was 24% (inactive); in test [3], 1% (inactive). The result in test [5], in test [6], in test [7] and in test [8] was inactive.

Consider `Cc1ccc2nc(C)cc(NN=Cc3ccc([N+](=O)[O-])cc3)c2c1`, for which the growth inhibition is 15% (inactive) in test [1] and 102% (active) in test [4]. Further, the inhibition in test [2] was 10% (inactive); in test [3], 3% (inactive). The result in test [5], in test [6], in test [7] and in test [8] was inactive.

As to `Cc1cc(NC(=O)Nc2ccc(C(C)(C)C)cc2)c2ccccc2n1`, the growth inhibition in test [1] is 57% (active); in test [4] it was 101% (active). Besides, the inhibition was -3% (inactive) in test [2] and 5% (inactive) in test [3]. The outcome in test [5], in test [6], in test [7] and in test [8] was inactive.

In the case of `CCN(CC)CCN(CCN(CC)CC)c1ccc(-c2nc3cc(Cl)c(Cl)cc3[nH]2)cc1`, the growth inhibition in test [1] was 97% (active); in test [4], 101% (active). For the same compound, the results for the inhibition in test [2] and in test [3] were 9% (inactive) and 2% (inactive), respectively. Moreover, the result in test [5], in test [6], in test [7] and in test [8] was inactive.

Turning to `Cc1cc(N[C@@H](Cc2ccccc2)C(=O)NCCOc2ccccc2)nc(NCCOc2ccccc2)n1`, the growth inhibition in test [1] was 24% (inactive); in test [4], 98% (active). The inhibition in test [2] is -1% (inactive); in test [3], -4% (inactive). For the same compound, the result in test [5], in test [6], in test [7] and in test [8] was inactive.

With `Cc1cc(NC(=O)c2ccc(S(=O)(=O)N(Cc3ccccc3)C(C)C)cc2)no1`, the growth inhibition is 67% (active) in test [1] and 87% (active) in test [4]. In addition, the inhibition in test [2] is -6% (inactive); in test [3] it was -1% (inactive). Moreover, the outcome in test [5], in test [6], in test [7] and in test [8] was inactive.

As for `COc1ccc(-c2nc(-c3ccc([N+](=O)[O-])cc3)no2)cc1OC`, the growth inhibition in test [1] is -5% (inactive); in test [4] it was 96% (active). Also, the inhibition in test [2] was 14% (inactive); in test [3], -1% (inactive). The outcome in test [5], in test [6], in test [7] and in test [8] was inactive.

For `CSc1ccc2ccccc2c1CCNCCCCNCCc1c(SC)ccc2ccccc12`, the growth inhibition in test [1] was 60% (active); in test [4], 101% (active). Further, the inhibition was 99% (active) in test [2] and 3% (inactive) in test [3]. Besides, the outcome in test [5], in test [6], in test [7] and in test [8] was inactive.

Take `COc1ccc2c(c1C1CCN(CCCCNC(=O)c3ccc(-c4ccc(Cl)cn4)cc3)CC1)CCCC2`: the growth inhibition in test [1] was 49% (inactive); in test [4], 90% (active). The inhibition was 29% (inactive) in test [2] and -2% (inactive) in test [3]. The result in test [5], in test [6], in test [7] and in test [8] was inactive.

For the compound `CCOC(=O)c1ccc(NC(=O)Nc2ccc(-c3cccc(-c4nc5ccccc5[nH]4)c3)cc2)cc1`, the growth inhibition in test [1] was 99% (active); in test [4], 101% (active). Moreover, the inhibition in test [2] is 94% (active); in test [3], -4% (inactive). The outcome in test [5], in test [6], in test [7] and in test [8] was inactive.

With `Nc1nc(N)c2cc(NS(=O)(=O)c3ccc(-c4ccccc4)cc3)ccc2n1`, the growth inhibition in test [1] was 54% (active); in test [4] it was 102% (active). Moreover, the inhibition in test [2] is 7% (inactive); in test [3], -3% (inactive). The outcome in test [5], in test [6], in test [7] and in test [8] was inactive.

As for `Cc1cnc(C(=O)Nc2ccc3c(c2)CCCN(Cc2c[nH]c4cnccc24)C3)cn1`, the growth inhibition in test [1] was 20% (inactive); in test [4], 92% (active). Further, the values for the inhibition in test [2] and in test [3] were 0% (inactive) and -3% (inactive), respectively. Besides, the outcome in test [5], in test [6], in test [7] and in test [8] was inactive.

Consider `CN(C)Cc1cccc(-c2ccc(NC(=O)c3ccc4c(=O)n(C5CCCCC5)cnc4c3)cc2)c1`, for which the growth inhibition in test [1] is 53% (active); in test [4] it was 96% (active). Besides, the values for the inhibition in test [2] and in test [3] were 92% (active) and -3% (inactive), respectively. The outcome in test [5], in test [6], in test [7] and in test [8] was inactive.
